This is an account of results in article PMC7862700, “An all-to-all approach to the identification of sequence-specific readers for epigenetic DNA modifications on cytosine”.

Common to all, as to assay: DAPPL (digital affinity profiling via proximity ligation, sequencing); 10 mM Tris-HCl pH 7.5, 50 mM NaCl, 1 mM DTT, 4% glycerol, room temperature, 30 min; GST-TFs on glutathione beads, 16-mer random dsDNA library, 0.1% formaldehyde crosslink after washing; high values mean tight binding
Holding throughout (settings): protein: recombinant; tags: N-terminal GST; dsDNA, one strand shown

One test has as its target T1, ELK1 (Homo sapiens, UniProt P19419 1-428).
T1 sequence: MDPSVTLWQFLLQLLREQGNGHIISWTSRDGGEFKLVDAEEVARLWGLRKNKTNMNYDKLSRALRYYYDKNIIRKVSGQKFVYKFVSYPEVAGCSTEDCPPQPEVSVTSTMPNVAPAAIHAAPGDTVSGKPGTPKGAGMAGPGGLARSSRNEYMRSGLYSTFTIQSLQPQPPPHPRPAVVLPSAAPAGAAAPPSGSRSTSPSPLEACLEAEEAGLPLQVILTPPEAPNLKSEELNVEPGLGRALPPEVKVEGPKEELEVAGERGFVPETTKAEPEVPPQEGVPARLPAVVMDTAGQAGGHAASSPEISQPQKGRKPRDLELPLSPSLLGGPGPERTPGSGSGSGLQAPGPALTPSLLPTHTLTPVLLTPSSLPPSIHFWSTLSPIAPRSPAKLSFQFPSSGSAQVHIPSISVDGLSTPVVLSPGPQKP
An outline of the steps: (§1)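 Each value of binding signal is a hexamer's read frequency for a factor divided by the same hexamer's frequency in the tag-only sample. Barcoded, bead-captured GST fusions of human transcription factors made in yeast were pooled with that sample and incubated with 200 nmole of a random double-stranded 16-mer DNA library in Tris/NaCl/DTT/glycerol buffer at room temperature for 30 min. Washing, 0.1% formaldehyde crosslinking, proximity ligation, PCR and Illumina NextSeq500 sequencing followed.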

For the next test, the target named is T2, GABPA (Homo sapiens, UniProt Q06546 1-454).
T2 sequence: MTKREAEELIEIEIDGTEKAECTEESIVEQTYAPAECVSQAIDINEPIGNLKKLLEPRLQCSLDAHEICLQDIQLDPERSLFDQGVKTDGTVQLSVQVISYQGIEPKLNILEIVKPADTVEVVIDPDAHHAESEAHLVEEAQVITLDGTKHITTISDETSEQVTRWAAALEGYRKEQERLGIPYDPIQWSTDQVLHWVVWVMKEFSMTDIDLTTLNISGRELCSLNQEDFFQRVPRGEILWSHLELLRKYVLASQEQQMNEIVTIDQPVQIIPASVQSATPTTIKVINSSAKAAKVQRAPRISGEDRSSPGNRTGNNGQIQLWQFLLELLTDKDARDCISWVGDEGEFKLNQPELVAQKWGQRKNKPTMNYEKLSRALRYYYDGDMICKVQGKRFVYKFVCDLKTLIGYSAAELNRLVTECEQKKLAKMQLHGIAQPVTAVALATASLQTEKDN
The gist of the method:
as §1

Another test addresses T3, ERG (Homo sapiens, UniProt P11308 1-479).
T3 sequence: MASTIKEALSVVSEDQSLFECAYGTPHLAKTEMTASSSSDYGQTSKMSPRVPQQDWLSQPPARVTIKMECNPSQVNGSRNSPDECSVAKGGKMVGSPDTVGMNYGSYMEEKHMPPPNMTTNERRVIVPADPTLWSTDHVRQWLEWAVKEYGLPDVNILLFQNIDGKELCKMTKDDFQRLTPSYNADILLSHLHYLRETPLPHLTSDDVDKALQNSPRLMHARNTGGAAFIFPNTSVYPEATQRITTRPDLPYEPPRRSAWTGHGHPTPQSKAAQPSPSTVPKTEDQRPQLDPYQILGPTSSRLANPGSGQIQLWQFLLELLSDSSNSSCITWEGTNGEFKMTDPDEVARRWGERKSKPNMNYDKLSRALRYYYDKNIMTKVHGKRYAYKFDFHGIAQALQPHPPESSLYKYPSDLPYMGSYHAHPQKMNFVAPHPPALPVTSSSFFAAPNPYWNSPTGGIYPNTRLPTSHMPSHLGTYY
An outline of the steps: as §1

The target of a further test is ELF1 (Homo sapiens, UniProt P32519 1-619). An outline of the steps: as §1
In another test the target is SPI1 (Homo sapiens, UniProt P17947 1-270). An outline of the steps:
as §1

For the next test, the target named is SPIB (Homo sapiens, UniProt Q01892 1-262). An outline of the steps: as §1
A further test addresses T4, SPIC (Homo sapiens, UniProt Q8N5J4 1-248).
T4 sequence: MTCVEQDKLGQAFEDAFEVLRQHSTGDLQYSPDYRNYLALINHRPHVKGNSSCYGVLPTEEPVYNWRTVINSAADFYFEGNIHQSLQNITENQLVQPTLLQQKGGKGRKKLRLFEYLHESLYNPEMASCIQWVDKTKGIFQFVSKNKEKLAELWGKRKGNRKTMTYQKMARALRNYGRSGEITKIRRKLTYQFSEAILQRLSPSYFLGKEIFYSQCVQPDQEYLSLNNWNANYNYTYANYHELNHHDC
An outline of the steps:
as §1

Another test deals with ELF4 (Homo sapiens, UniProt Q99607 1-663). The gist of the method: as §1
Another test addresses T5, ELK4 (Homo sapiens, UniProt P28324-2 1-405).
T5 sequence: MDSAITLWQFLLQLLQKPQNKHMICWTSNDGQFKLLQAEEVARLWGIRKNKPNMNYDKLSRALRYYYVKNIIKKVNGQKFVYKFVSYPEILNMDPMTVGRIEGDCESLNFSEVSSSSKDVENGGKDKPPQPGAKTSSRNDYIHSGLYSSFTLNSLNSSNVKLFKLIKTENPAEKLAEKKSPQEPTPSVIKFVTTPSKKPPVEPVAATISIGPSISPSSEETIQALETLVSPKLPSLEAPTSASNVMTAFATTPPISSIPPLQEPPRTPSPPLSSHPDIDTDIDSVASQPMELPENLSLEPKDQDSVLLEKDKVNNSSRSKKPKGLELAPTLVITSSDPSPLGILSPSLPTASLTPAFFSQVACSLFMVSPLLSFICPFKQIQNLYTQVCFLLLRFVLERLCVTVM
An outline of the steps:
as §1

The target of another test is T6, ELF3 (Homo sapiens, UniProt P78545 1-371).
T6 sequence: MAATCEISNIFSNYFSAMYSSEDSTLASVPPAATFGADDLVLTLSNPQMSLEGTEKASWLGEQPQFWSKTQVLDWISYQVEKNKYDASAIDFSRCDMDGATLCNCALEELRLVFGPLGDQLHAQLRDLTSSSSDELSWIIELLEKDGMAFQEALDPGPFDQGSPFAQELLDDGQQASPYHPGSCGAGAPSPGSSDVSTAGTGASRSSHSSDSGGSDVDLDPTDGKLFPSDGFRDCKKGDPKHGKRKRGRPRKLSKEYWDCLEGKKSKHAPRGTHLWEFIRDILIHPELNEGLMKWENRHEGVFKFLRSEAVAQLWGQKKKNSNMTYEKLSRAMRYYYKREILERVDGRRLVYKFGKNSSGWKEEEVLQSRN
An outline of the steps: as §1

For a further test, the target named is ETV1 (Homo sapiens, UniProt P50549 1-477). The gist of the method:
as §1

A further test deals with T7, ERF (Homo sapiens, UniProt P50548 1-548).
T7 sequence: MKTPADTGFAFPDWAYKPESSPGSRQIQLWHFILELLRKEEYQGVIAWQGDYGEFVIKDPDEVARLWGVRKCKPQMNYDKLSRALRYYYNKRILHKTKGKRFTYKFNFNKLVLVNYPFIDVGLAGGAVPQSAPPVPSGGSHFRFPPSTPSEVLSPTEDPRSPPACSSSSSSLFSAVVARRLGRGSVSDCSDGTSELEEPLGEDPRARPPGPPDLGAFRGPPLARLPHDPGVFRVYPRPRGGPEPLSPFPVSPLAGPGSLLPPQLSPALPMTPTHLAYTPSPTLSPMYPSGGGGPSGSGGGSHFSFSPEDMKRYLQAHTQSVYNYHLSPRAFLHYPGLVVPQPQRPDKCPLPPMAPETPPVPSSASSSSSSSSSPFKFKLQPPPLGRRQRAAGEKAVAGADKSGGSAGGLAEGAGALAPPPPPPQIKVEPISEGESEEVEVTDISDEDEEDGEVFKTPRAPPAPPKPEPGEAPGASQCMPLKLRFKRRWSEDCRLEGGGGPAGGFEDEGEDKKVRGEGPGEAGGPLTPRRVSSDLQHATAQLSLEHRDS
An outline of the steps:
as §1

The next test deals with T8, ETV3L (Homo sapiens, UniProt Q6ZN32 1-361).
T8 sequence: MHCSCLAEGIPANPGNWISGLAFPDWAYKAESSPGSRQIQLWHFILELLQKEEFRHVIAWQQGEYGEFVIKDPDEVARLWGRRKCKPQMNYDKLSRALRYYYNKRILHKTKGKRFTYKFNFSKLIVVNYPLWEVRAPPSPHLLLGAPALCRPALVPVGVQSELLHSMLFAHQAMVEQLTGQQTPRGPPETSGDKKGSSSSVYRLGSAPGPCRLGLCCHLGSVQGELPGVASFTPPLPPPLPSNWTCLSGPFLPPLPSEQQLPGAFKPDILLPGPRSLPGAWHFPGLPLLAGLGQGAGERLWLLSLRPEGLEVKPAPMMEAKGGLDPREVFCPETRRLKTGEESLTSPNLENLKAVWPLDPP
An outline of the steps:
as §1

The target in a further test is T9, ETS2 (Homo sapiens, UniProt P15036 1-469).
T9 sequence: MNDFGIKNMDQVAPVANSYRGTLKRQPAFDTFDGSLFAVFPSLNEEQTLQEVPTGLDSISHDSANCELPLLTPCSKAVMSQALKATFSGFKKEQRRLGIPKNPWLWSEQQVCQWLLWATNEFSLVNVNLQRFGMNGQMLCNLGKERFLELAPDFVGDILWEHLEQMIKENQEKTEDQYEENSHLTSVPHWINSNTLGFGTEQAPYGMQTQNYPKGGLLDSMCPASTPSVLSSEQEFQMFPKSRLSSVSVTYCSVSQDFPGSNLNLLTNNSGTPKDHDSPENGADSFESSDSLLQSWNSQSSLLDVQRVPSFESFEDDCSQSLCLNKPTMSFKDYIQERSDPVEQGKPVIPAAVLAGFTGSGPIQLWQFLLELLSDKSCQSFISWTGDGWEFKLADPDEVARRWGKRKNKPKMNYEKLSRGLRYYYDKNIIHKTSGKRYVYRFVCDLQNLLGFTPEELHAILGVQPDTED
An outline of the steps:
as §1

The next test has as its target T10, SPDEF (Homo sapiens, UniProt O95238 1-335).
T10 sequence: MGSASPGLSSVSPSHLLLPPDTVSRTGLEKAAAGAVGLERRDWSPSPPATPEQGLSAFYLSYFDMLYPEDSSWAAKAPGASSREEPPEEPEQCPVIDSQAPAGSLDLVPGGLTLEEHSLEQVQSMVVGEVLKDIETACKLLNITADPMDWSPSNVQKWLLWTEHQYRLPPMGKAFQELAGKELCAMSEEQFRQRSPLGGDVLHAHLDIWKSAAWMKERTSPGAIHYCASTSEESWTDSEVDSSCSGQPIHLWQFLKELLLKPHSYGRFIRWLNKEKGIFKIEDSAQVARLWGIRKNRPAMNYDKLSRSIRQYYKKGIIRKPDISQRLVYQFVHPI
An outline of the steps:
as §1

A further test concerns the target T11, ETV7 (Homo sapiens, UniProt Q9Y603 1-341).
T11 sequence: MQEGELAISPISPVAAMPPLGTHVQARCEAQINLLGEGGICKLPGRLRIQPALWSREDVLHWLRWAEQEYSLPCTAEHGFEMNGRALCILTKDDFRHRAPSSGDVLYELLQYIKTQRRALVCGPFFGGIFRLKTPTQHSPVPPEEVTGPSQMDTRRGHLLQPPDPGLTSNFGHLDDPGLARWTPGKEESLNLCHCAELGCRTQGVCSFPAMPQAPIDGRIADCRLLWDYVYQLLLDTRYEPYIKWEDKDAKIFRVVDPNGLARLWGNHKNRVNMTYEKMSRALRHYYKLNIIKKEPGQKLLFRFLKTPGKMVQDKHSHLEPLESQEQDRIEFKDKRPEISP
An outline of the steps: as §1

The target of a further test is T12, ETV3 (Homo sapiens, UniProt P41162-2 1-143).
T12 sequence: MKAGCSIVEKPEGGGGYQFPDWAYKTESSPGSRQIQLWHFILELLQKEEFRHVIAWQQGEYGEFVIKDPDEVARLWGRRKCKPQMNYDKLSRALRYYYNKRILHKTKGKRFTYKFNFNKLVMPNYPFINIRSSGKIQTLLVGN
An outline of the steps: as §1

In the next test the target is ETV6 (Homo sapiens, UniProt P41212 1-452). An outline of the steps: as §1
ETV6, sequence (P41212 whole entry): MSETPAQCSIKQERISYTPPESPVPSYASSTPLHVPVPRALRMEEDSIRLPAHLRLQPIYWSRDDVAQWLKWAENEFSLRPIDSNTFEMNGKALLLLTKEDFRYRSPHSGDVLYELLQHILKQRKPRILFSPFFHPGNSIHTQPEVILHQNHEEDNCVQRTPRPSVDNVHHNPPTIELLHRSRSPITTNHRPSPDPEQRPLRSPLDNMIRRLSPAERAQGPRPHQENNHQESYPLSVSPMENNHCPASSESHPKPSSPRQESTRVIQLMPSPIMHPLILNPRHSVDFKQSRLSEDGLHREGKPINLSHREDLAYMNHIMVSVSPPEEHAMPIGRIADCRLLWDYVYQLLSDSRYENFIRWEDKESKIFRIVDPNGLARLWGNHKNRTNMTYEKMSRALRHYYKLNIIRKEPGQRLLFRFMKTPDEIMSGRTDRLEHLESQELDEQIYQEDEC

SPIB, sequence (Q01892 whole entry): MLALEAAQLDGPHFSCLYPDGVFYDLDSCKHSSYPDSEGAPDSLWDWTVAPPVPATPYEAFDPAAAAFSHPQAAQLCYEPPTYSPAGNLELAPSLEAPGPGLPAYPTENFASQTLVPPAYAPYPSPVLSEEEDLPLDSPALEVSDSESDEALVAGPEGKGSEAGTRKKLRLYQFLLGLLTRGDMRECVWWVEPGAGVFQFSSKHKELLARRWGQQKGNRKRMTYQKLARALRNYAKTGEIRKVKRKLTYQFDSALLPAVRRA
ETV1, sequence (P50549 whole entry): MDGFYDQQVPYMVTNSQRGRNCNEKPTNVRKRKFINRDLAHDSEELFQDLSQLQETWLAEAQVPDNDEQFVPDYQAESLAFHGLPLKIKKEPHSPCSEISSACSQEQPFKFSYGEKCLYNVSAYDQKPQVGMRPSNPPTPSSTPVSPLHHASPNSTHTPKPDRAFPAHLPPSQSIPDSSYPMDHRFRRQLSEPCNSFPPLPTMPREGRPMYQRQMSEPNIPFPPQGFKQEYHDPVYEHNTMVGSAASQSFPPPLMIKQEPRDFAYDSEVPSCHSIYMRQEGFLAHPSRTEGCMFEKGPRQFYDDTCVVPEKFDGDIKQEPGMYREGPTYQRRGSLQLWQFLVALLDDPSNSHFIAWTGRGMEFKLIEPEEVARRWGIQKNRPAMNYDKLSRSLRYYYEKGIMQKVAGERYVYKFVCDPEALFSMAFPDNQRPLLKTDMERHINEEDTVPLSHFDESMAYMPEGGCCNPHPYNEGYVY
ELF1, sequence (P32519 whole entry): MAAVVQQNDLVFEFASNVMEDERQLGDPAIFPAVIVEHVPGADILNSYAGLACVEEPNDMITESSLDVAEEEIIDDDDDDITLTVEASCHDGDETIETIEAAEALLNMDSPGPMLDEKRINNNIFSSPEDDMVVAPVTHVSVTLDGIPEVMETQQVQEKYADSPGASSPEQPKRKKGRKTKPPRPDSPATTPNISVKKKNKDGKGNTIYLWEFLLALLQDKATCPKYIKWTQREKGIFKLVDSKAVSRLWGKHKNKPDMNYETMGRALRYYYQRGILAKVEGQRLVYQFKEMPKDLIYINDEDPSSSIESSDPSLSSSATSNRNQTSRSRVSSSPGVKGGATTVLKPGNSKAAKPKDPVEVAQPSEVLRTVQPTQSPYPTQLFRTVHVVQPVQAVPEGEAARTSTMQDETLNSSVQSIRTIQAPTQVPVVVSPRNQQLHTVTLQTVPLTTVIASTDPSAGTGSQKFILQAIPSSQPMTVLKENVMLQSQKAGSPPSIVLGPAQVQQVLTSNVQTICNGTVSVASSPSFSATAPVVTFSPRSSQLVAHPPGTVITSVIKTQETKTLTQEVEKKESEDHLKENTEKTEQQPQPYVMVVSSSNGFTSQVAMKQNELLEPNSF
ELF4, sequence (Q99607 whole entry): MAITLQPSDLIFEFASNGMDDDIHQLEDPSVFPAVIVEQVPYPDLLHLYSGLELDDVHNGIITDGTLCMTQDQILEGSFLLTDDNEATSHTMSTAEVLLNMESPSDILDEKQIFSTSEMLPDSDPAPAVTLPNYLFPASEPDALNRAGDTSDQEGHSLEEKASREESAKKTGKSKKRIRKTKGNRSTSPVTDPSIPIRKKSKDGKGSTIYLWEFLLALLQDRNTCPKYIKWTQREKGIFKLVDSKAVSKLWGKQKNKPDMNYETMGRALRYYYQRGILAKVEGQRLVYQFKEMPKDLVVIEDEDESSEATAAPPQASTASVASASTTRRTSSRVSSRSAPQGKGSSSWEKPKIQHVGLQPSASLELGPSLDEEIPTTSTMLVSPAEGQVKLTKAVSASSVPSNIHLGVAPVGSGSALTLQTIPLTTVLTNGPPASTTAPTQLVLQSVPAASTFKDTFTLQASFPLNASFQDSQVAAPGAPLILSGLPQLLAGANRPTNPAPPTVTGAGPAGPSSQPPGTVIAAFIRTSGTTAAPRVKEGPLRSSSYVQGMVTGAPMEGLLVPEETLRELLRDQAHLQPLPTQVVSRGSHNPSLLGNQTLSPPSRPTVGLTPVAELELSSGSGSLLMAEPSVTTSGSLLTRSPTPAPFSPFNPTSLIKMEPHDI

Regarding ATAAGA, the binding signal is 1.12 fold enrichment (6-mer frequency, TF over GST control) with ELK1; 1.08 fold enrichment (6-mer frequency, TF over GST control) with GABPA; 1.11 fold enrichment (6-mer frequency, TF over GST control) with ERG; 1.04 fold enrichment (6-mer frequency, TF over GST control) in the test with ELF1; 1.13 fold enrichment (6-mer frequency, TF over GST control) in the test with SPI1; 1.04 fold enrichment (6-mer frequency, TF over GST control) in the test with SPIB. Also, the binding signal with SPIC was 1.03 fold enrichment (6-mer frequency, TF over GST control); with ELF4, 1.06 fold enrichment (6-mer frequency, TF over GST control); in the test with ELK4, 1.11 fold enrichment (6-mer frequency, TF over GST control); in the test with ELF3 it was 1.04 fold enrichment (6-mer frequency, TF over GST control); with ETV1 it was 1.1 fold enrichment (6-mer frequency, TF over GST control); with ERF it was 1.14 fold enrichment (6-mer frequency, TF over GST control). Also, the binding signal in the test with ETV3L was 1.05 fold enrichment (6-mer frequency, TF over GST control); with ETS2 it was 1.09 fold enrichment (6-mer frequency, TF over GST control); with SPDEF it was 1.15 fold enrichment (6-mer frequency, TF over GST control); in the test with ETV7 it was 1.04 fold enrichment (6-mer frequency, TF over GST control); with ETV3 it was 1.07 fold enrichment (6-mer frequency, TF over GST control); with ETV6, 1.07 fold enrichment (6-mer frequency, TF over GST control).
